# High-throughput results from PubChem BioAssay.
# GPR151 ag: activators of human GPR151; Q8TDV0; PathHunter beta-arrestin GPR151 cells, luminescence; activation, % at 11.2 µM; 650,000 tested, 1% active; in the data active means activation above about 4.9%;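 further: 0% = median of compound wells and 100% = cells with positive control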
# Target sequence (Q8TDV0 whole entry, looked up): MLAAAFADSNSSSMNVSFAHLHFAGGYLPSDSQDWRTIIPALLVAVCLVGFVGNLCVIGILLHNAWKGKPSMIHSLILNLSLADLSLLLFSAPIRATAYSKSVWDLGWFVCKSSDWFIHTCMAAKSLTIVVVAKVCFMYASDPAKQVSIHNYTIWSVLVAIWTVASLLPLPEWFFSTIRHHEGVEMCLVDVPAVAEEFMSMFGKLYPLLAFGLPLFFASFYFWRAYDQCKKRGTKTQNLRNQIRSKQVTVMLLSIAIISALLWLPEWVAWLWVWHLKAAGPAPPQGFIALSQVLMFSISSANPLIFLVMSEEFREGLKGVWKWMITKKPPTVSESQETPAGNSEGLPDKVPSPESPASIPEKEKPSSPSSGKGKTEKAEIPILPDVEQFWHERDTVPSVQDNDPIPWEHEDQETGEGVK
# MITF primary: blocks human microphthalmia-associated transcription factor. 650,000 tested, 0.91% active. inhibition, % at 2.6 µM. AlphaScreen MITF homodimerization, bead proximity signal. O75030. AID 1259374; in the data active means inhibition above about 50%;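 further: 0% = vehicle wells with protein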
# TEAD-YAP block: TEAD-YAP interaction inhibition; AID 1259422; inhibition, % at 9.12 µM; HEK-TIYL cells, TEAD-Gal4/YAP UAS-luciferase luminescence; 640,000 tested, 1.4% active; in the data active means inhibition above about 32%;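 further: 0% = median of test compound wells and 100% = reference inhibitor wells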
# FBW7 act: human FBW7 E3 ligase activation, primary screen. normalized activity (activation), % at 26.1 µM. Q969H0. AlphaScreen FBW7–phospho-cyclin E peptide binding, activator screen. AID 1259310. 650,000 tested, 0.13% active; in the data active means normalized activity above about 1.9%;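 further: purified mutant Fbw7 with reduced substrate affinity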
# MITF confirm: human MITF inhibition, confirmation | shares compounds with MITF primary | AlphaScreen MITF homodimerization, biotin/His-MITF beads | inhibition, % at 2.6 µM | 4,700 tested, 16% active | AID 1259372;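 active means inhibition above a cutoff derived from the DMSO control wells, cut at about 28% in these data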;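 further: 0% = MITF dimer wells with DMSO only; inhibitors lower the bead chemiluminescence by keeping MITF from dimerizing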
# AlphaScreen DR: AlphaScreen optical interference, dose response counter-screen. shares compounds with MITF primary. AlphaScreen optical interference counterscreen, cell-free. IC50, µM. 480 tested, 6% active. AID 1259373; call rule not given here
# AS interf ctr: AlphaScreen optical interference, counter-screen; shares compounds with MITF primary; LysRS AlphaScreen counterscreen, signal interference, triplicate; inhibition, % at 2.6 µM; 4,700 tested, 7.6% active; AID 1259376;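 active means inhibition above a cutoff derived from the DMSO control wells, cut at about 30% in these data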
# * marks the source's active call; other numbers are inactive results; . = not tested or not shown. Rows were chosen to be rich in hits. Some 3.5% of all compounds tested hit in one or more screens of this group.
SMILES,GPR151 ag,MITF primary,TEAD-YAP block,FBW7 act,MITF confirm,AS interf ctr,others
OC(CNCC1CCCO1)COc1ccc(OCC(O)CNCC2CCCO2)cc1 (stereo not given),1,9,2,0,.,.,
CCn1c(N2CCC(C(=O)NC(C)c3cc(OC)ccc3OC)CC2)nc2ccccc21 (stereo not given),1,8,19,0,.,.,
CC1CN(CCOCCOc2ccccc2-c2ccccc2)CC(C)O1 (stereo not given),2,72*,-9,0,17,30,
COc1ccccc1CN1CCN(Cc2ccccc2[N+](=O)[O-])CC1,0,79*,0,-1,6,11,
O=C(O)Cc1cc(=O)n(-c2ccccn2)[nH]1,-1,117*,-4,-1,118*,100*,
O=C(c1cccc(F)c1)N1CCN(Cc2cccnc2)CC1,0,87*,-3,0,-4,0,
C/C=C/C(=O)Nc1nnc(Cc2ccccc2)s1,0,0,5,0,.,.,
Fc1ccc(CN2CCN(Cc3ccc4ccccc4c3)CC2)cc1,1,79*,-7,0,20,14,
COc1ccc(C(=O)c2sc3nc(N)c(C#N)c(-c4ccc(C(C)C)cc4)c3c2N)cc1,1,4,12,0,.,.,
COC(=O)C1=CN(Cc2ccc(OC)c(OC)c2)C=C(C(=O)OC)C1c1ccc(F)cc1,0,-4,-21,0,.,.,
O=C(c1ccc(F)cc1)N1CCN(Cc2cccc(Br)c2)CC1,-1,58*,9,0,-7,-6,
CC(C)N(C(=O)COC(=O)c1cc(-c2ccco2)nc2ccccc12)C(C)C,-1,54*,-4,0,45*,7,AlphaScreen DR=>6.8
Cc1ccc(S(=O)(=O)N2CCN(CC3CC4C=CC3C4)CC2)cc1 (stereo not given),2,68*,-52,0,-3,-2,
O=C(O)C1=CC(=C(c2ccc(O)c(C(=O)O)c2)c2ccc(O)c(C(=O)O)c2)C=CC1=O,2,64*,-8,-1,83*,50*,
COc1ccc(-c2csc(NC(=O)CN3C(=O)c4ccccc4C3=O)n2)c(OC)c1,-1,17,-3,0,.,.,
O=S(=O)(NCc1ccc2[nH]c3c(c2c1)CCCC3)c1ccccc1,0,0,6,0,.,.,
O=C(CN1CCC(c2nc3ccc(Cl)cc3[nH]2)CC1)N1CCCCC1,1,6,3,0,.,.,
CN(CC1CCCCO1)C(=O)Cn1nnnc1CN1CCCCCC1 (stereo not given),1,51*,1,0,13,-10,
CC(CC(=O)Nc1ccc(F)cc1F)S(=O)(=O)c1ccc2c(c1)OCC(=O)N2 (stereo not given),0,10,4,0,.,.,
COc1ccc(NC2CC(=O)N(c3ccc(OC)cc3)C2=O)cc1 (stereo not given),-2,-5,0,0,.,.,
COC(=O)c1cccc(CC2(C)C(=O)Nc3ccc(F)cc32)c1 (stereo not given),0,-10,4,0,.,.,
COc1cccc(CN2CCN(C3CCCC(C)C3)CC2)c1OC (stereo not given),-1,70*,7,0,12,17,
CCN1CCN(CCOc2ccccc2[N+](=O)[O-])CC1,-1,75*,10,0,15,16,
O=C1/C(=C\c2cn(-c3ccccc3)nc2-c2cc3c(ccc4ccccc43)oc2=O)NC(=S)N1c1ccccc1,-1,13,0,0,.,.,
Cn1c(Nc2ccc(-n3cc(CC(=O)NCc4nc5ccccc5[nH]4)c4ccccc43)nn2)nc2ccccc21,1,10,-16,0,.,.,
SMILES,GPR151 ag,MITF primary,TEAD-YAP block,FBW7 act,MITF confirm,AS interf ctr,others
COc1cccc(CN2CCN(S(C)(=O)=O)CC2)c1,1,-4,12,0,.,.,
CC1CCCN(C(=O)C2CCN(Cc3cccc(Cl)c3)CC2)C1 (stereo not given),2,57*,7,1,-1,-5,
CCOC(=O)C1=C(C)NC2=C(C(=O)C(C(=O)OCC)C(c3ccc(OC)cc3)C2)C1c1cc(OC)ccc1OC (stereo not given),0,116*,0,0,-10,-7,
CCOC(=O)c1ccc(NC(=S)N2CCN(C(=O)OCC)CC2)cc1,0,6,-7,0,.,.,
O=[N+]([O-])c1cccc(CN2CCC(N3CCN(c4ccccc4)CC3)CC2)c1,0,74*,2,0,1,4,
CCOc1cc(/C=C2\C(=O)ON=C2C)cc(Br)c1OCC,0,24,5,0,.,.,
COc1cccc(CN2CCN(Cc3ccc(F)cc3)CC2)c1OC,-1,80*,-10,0,11,9,
c1ccc(CCCN2CCN(C3C4CC5CC(C4)CC3C5)CC2)cc1 (stereo not given),-1,70*,4,0,2,7,
O=C(NCCN1CCN(C(=O)NCCCc2ccccc2)CC1)c1ccc2c(c1)OCO2,2,6,-6,0,.,.,
c1cncc(CN2CCc3ccccc3C2)c1,0,34,8,0,.,.,
O=c1ccnc(SCc2cn3cc(Cl)ccc3n2)[nH]1,-1,0,0,0,.,.,
NC(=O)C1CCN(C2=NS(=O)(=O)c3ccccc32)CC1,-2,-1,7,0,.,.,
CCc1ccc(-c2cc(C(=O)Nc3cc(C(=O)OC)cc(C(=O)OC)c3)c3ccccc3n2)cc1,-1,53*,4,0,3,10,
O=C1C(=O)N(CCOCCO)C(c2cccs2)/C1=C(\O)c1ccc(F)cc1 (stereo not given),-1,55*,4,0,2,-6,
CCOc1ccc(NC(=O)CSc2nnc3ncccn23)cc1,0,-18,27,0,.,.,
CN(C)CCCN1C(=O)C(=O)/C(=C(\O)c2ccccc2)C1c1ccco1 (stereo not given),0,75*,-1,0,-4,-12,
COc1cc(CNC2CCCCC2)cc(OC)c1OC,1,21,-8,0,.,.,
CCOc1cc(CN2CCN(Cc3ccc(CC)cc3)CC2)ccc1OC,0,59*,1,0,5,-9,
COc1ccc(C(=O)NC(=S)N2CCN(c3ccc([N+](=O)[O-])cc3)CC2)cc1,0,17,-1,0,.,.,
COc1ccc(OC)c(CN2CCC(N3CCN(CCO)CC3)CC2)c1,-1,81*,1,0,-5,4,
Cc1ccc(CSc2nnc(-c3ccncc3)n2CCCN(C)C)cc1,0,72*,8,0,7,5,
Nc1ccc(O)c(-c2nc3cc(Cl)ccc3o2)c1,-2,4,-43,0,.,.,
O=C(c1ccc([N+](=O)[O-])cc1)N1CCN(Cc2cccc3ccccc23)CC1,2,58*,-5,0,29*,16,AlphaScreen DR=>5.5
O=C(CCl)N(C1CCCC1)C1CCS(=O)(=O)C1 (stereo not given),-1,4,65*,1,.,.,
c1ccc(COc2ccc(OCCCn3ccnc3)cc2)cc1,-6,79*,54*,0,6,18,
CC1CCN(CCCn2c(SCC(=O)NCc3ccccc3)nc3ccccc3c2=O)CC1,-2,17,2,0,.,.,
